Assay results from ChEMBL document CHEMBL4513216, “Probing the Open Global Health Chemical Diversity Library for Multistage-Active Starting Points for Next-Generation Antimalarials” (ACS Infect Dis, 2020).
Hit rate of the full screen: of about 69,000 compounds, about 8,600 (12%) showed an effect of 50% or more. This is one part of a sample in which strong results are shown more often than they occur.

test system: Plasmodium berghei; test: Screen against P. berghei liver stage (PbLuc), transformed with Luciferase, at 10uM; type: functional, HepG2; conditions: tested at 10 uM

| Compound | INHIBITION |
| --- | --- |
| O=C(COCc1ccccc1Cl)N1CCN(c2cnccn2)CC1 | -9.51% |
| CNc1ncc(CN2CCCC2c2[nH]ncc2C(=O)N(C)C)cn1 (stereo not drawn) | 20.2% |
| Cc1ccccc1-c1noc(CN2CC(n3cccn3)C2)n1 | -33.7% |
| Cc1ccc(CN2CCC3(CC2)C(=O)N(CCO)CCN3C)o1 | 18.6% |
| Cc1ccc(C)c(NC(=O)c2coc(C)n2)c1 | 62.3% |
| COC(=O)CCNC(=O)c1nc(NS(=O)(=O)c2ccccc2)sc1C | 32.2% |
| Cn1ccnc1C(=O)N1CCCC(Cn2cc(CO)nn2)C1 (stereo not drawn) | 47.6% |
| c1ccc(CCN2CCOC(CNc3cccnn3)C2)nc1 (stereo not drawn) | -71.2% |
| CCn1cnnc1C1CCN(C(=O)c2cc3c(s2)CCC3)CC1 | 61.3% |
| COCCc1nnc(NC(=O)Cc2ccccc2Cl)o1 | 35.1% |
| CCC(=O)NS(=O)(=O)c1cccnc1Nc1cccc(Cl)c1Cl | 42.6% |
| COc1ccnc(NC2CCN(CC(=O)Nc3ccccc3)CC2)n1 | 60.8% |
| Cc1nn(C)c2ncc(NC(=O)N3CCNC(=O)C3)cc12 | -38% |
| Cc1ccccc1C(C(=O)NCCSC(F)(F)F)N(C)C (stereo not drawn) | -33.8% |
| O=S(=O)(C1CC1)N1CCC2(CC1)CN(Cc1nccs1)CCO2 | 23.3% |
| CCn1nc(C)c(CNC(=O)c2nnc3ccc(OC)cc3n2)c1C | 41.6% |
| CCc1nc2c(c(N3CCOCC3)n1)CCN(C(=O)c1ccon1)CC2 | 52.2% |
| Cc1ccc(S(C)(=O)=O)cc1NCC(=O)NCCC1=CCCCC1 | -50.7% |
| Cc1cc(CN(C)Cc2ncc(-c3cccs3)o2)no1 | 1.84% |
| CCS(=O)(=O)NCC1OCCc2cn(CC3CCOCC3)nc21 (stereo not drawn) | 66.8% |
| Cn1ccnc1C(=O)NCc1cnc2n1CCN(CC1CC1)CC2 | -24.1% |
| Cc1ccccc1C(=O)NCCCN1CCc2ccccc2C1 | 25.6% |
| O=c1c2c[nH]c(N3CCOCC3)nc-2cn1-c1ccc2c(c1)OCO2 | -21.5% |
| Cc1cc(NC(=O)NCC2CCN(C(C)C)C2)no1 (stereo not drawn) | -25.8% |
| CN(C)C1CCN(C(=O)c2n[nH]c3c2CCN(CC2CCC2)C3)CC1 | -39% |
| Cc1cccc(NC(=O)[C@@H]2CCCN2Cc2ccc(C#N)cc2F)n1 | 25.2% |
| Fc1cnc(N2C[C@@H]3C[C@@H](c4nc(C5CC5)cs4)O[C@@H]3C2)nc1 | 62.3% |
| CCCNC(=O)NC(=O)CN1C=Nc2ccccc2S1(=O)=O | -3.7% |
